The results in this text go back to ChEMBL document CHEMBL3988442, “University of Dundee, Small-Polar-MMV Screening Library” (2021).

Structures are written as SMILES. For some of these results: Entries with a potency or affinity are not part of this list.

Holding throughout (design): scale not given: direction of the effect not stated beside the values
The target of assay [1] is Protein translocase subunit SecA (Escherichia coli (strain K12)) (UniProt P10408). As to the kind of experiment: Assay to Identify E. coli SecA ATPase Inhibitors. The note with it: 30 µM. In kind it is functional.
Protein translocase subunit SecA (Escherichia coli (strain K12)), sequence (P10408 whole entry): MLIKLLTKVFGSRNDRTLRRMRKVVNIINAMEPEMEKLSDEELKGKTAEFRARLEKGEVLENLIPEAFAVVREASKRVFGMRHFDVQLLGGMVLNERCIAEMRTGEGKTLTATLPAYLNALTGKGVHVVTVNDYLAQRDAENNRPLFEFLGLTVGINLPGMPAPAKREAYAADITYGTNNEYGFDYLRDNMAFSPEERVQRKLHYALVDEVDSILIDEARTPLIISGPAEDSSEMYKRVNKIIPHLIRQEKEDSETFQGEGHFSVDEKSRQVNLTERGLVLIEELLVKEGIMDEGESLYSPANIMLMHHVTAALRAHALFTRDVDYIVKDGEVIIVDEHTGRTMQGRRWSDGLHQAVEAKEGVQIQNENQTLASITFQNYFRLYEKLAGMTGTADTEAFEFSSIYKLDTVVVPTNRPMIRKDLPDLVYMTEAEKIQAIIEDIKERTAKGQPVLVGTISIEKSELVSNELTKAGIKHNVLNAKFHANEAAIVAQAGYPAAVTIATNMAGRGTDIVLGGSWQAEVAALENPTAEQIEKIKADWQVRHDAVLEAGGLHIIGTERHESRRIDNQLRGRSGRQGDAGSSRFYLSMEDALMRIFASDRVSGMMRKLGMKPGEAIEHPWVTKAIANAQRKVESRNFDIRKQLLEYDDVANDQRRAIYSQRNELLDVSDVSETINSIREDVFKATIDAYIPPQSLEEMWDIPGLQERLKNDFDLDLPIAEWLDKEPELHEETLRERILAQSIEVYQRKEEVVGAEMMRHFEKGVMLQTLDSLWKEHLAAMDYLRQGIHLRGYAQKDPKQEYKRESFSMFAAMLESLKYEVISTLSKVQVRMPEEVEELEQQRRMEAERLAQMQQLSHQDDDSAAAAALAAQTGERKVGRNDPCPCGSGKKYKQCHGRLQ
Assay [2] concerns the target T1, Ubiquitin-activating enzyme e1, putative (Leishmania donovani (strain BPK282A1)) (UniProt E9BSI1).
T1 sequence (whole entry): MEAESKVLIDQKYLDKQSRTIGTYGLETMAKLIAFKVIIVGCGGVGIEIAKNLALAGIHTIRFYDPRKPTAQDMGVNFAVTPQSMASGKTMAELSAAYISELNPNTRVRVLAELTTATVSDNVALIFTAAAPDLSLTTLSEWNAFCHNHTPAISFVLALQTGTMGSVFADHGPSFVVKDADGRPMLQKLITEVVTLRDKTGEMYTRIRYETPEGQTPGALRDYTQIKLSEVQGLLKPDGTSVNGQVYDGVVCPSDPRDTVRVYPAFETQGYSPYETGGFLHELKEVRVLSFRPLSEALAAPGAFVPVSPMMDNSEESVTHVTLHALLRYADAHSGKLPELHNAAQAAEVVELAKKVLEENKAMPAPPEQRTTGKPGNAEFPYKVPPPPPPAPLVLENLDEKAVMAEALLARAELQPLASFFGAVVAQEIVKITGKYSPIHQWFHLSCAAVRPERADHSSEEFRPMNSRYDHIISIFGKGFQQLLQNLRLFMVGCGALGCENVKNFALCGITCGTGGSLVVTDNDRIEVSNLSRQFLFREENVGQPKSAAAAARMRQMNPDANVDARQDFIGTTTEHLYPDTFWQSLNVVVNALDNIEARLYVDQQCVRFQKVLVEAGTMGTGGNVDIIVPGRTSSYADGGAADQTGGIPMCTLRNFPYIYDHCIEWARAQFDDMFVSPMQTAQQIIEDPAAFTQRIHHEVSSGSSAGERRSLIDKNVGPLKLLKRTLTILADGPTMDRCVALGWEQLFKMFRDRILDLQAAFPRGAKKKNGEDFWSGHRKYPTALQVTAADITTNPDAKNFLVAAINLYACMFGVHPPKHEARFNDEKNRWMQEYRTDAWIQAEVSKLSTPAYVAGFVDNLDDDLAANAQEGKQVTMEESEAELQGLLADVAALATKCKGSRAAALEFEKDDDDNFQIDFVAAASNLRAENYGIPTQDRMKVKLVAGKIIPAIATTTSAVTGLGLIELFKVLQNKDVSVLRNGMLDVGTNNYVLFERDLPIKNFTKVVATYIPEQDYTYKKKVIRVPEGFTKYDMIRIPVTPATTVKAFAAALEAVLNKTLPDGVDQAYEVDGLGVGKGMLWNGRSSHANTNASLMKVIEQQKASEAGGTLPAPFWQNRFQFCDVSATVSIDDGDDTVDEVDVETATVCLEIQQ
As to the kind of experiment: Leishmania donovani Ubiquitin Activating Enzyme (LdE1). In kind it is functional. The settings on record: 30 µM.

The target in assay [3] is AMP-activated protein kinase, AMPK (Homo sapiens) (UniProt P54646+O43741+P54619+Q9UGJ0+Q9Y478+Q13131+Q9UGI9). As to the kind of experiment: AMP-dependent Kinase enzyme assay. An in vitro enzyme assay that detects ADP turnover that is directly proportional to AMPK activity. This uses naive AMPK that is activated during the assay with MK-8722. In kind it is functional. The note with it: 30 µM.

The target of assay [4] is Sialic acid-binding Ig-like lectin 9 (Homo sapiens) (UniProt Q9Y336). As to the kind of experiment: Hs-Siglec9 ALPHAscreen SOP 20170721. The note with it: 10 µM.
Sialic acid-binding Ig-like lectin 9 (Homo sapiens), sequence (Q9Y336 whole entry): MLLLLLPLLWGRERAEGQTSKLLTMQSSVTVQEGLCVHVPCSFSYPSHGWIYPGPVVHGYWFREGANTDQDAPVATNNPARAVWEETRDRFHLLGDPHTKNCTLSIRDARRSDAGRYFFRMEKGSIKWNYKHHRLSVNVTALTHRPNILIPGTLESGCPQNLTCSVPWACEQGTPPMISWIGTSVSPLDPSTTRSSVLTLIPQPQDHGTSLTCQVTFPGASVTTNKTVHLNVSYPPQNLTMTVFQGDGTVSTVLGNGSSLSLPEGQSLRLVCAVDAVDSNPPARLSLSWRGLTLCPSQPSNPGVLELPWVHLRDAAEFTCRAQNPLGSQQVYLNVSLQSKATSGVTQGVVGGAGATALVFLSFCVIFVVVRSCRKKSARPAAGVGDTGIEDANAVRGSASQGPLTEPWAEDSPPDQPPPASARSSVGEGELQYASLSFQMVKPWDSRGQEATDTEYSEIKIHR
A further assay concerns Trypanosoma cruzi. As to the kind of experiment: Trypanosoma cruzi phosphomannomutase and mannose-1-phosphate guanylyltransferase assay. In kind it is functional. The note with it: 10 µM.
The target in assay [5] is T2, Arginase-2, mitochondrial (Homo sapiens) (UniProt P78540).
T2 sequence (whole entry): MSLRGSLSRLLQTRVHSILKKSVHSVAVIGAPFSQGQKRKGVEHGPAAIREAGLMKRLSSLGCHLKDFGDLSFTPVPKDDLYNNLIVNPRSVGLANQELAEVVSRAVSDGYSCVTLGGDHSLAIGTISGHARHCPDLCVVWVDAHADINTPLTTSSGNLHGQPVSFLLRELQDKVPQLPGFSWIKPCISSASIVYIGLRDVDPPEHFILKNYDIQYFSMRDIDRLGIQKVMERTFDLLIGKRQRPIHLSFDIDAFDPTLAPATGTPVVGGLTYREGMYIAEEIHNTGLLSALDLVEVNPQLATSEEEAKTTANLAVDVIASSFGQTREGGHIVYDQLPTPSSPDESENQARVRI
As to the kind of experiment: in vitro enzyme assay to detect the production of urea directly proportional to the activity of Arginase II. Also: in the data most compounds retested in dose-response had high values. In kind it is functional. The note with it: 33.3 µM.

Assay [6] has as its target T3, Proteasome subunit beta (Trypanosoma cruzi) (UniProt O96673).
T3 sequence (whole entry): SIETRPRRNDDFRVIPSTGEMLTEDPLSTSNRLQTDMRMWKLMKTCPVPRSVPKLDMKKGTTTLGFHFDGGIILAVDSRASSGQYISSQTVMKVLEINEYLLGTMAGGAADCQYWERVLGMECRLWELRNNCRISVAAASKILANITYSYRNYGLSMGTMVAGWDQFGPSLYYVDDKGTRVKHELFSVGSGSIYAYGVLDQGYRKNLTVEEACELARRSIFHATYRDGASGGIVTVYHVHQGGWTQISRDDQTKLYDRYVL
As to the kind of experiment: Trypanosoma cruzi proteasome chymotrypsin-like activity (TcProtChymo) assay. Also: in the data most compounds retested in dose-response had high values. In kind it is functional. The note with it: 9.37 µM.

For another assay, the species on record is Homo sapiens. As to the kind of experiment: To identify inhibition of the IFN signalling (Jak-Stat) pathway via expression of an eGFP reporter gene under the control of an IFN-stimulated response element (ISRE) containing MxA promoter. The note with it: 30 µM. In kind it is functional.
In assay [7] the target is T4, Tyrosyl-tRNA synthetase, putative (Trypanosoma cruzi (strain CL Brener)) (UniProt Q4DSP6).
T4 sequence (whole entry): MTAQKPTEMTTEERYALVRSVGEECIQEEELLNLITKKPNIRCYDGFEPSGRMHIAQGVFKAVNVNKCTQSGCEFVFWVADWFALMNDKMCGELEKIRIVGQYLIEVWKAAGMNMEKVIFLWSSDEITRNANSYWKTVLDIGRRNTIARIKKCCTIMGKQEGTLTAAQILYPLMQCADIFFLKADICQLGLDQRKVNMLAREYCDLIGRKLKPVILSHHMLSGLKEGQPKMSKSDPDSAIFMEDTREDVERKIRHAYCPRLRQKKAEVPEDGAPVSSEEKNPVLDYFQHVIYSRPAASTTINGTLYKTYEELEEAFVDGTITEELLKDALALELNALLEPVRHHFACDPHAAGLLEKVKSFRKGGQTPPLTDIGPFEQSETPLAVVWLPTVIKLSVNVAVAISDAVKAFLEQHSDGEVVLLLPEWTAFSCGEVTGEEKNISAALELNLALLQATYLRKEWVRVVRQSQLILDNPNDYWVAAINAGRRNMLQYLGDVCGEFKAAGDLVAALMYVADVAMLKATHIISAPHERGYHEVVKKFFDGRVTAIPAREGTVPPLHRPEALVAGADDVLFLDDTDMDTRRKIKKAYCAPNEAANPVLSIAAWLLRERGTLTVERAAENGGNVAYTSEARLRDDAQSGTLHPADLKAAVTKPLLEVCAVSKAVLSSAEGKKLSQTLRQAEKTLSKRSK
As to the kind of experiment: Trypanosoma cruzi tyrosyl tRNA synthetase (TcYRS) _High Tyrosine SOP. Also: in the data most compounds retested in dose-response had high values. In kind it is functional. The note with it: 30 µM.

The target of assay [8] is T4, Tyrosyl-tRNA synthetase, putative (Trypanosoma cruzi (strain CL Brener)). As to the kind of experiment: Trypanosoma cruzi tyrosyl tRNA synthetase (TcYRS) SOP. In kind it is functional. The settings on record: 30 µM.
Assay [9] addresses Chromo domain-containing protein 1 (Saccharomyces cerevisiae (strain ATCC 204508 / S288c) (Baker's yeast)) (UniProt P32657). As to the kind of experiment: ScCHD-1 Enzyme Inhibition Assay. Also: in the data most compounds retested in dose-response had high values. The note with it: 30 µM. In kind it is functional.

Chromo domain-containing protein 1 (Saccharomyces cerevisiae (strain ATCC 204508 / S288c) (Baker's yeast)), sequence (P32657 whole entry, the tested form may be a part): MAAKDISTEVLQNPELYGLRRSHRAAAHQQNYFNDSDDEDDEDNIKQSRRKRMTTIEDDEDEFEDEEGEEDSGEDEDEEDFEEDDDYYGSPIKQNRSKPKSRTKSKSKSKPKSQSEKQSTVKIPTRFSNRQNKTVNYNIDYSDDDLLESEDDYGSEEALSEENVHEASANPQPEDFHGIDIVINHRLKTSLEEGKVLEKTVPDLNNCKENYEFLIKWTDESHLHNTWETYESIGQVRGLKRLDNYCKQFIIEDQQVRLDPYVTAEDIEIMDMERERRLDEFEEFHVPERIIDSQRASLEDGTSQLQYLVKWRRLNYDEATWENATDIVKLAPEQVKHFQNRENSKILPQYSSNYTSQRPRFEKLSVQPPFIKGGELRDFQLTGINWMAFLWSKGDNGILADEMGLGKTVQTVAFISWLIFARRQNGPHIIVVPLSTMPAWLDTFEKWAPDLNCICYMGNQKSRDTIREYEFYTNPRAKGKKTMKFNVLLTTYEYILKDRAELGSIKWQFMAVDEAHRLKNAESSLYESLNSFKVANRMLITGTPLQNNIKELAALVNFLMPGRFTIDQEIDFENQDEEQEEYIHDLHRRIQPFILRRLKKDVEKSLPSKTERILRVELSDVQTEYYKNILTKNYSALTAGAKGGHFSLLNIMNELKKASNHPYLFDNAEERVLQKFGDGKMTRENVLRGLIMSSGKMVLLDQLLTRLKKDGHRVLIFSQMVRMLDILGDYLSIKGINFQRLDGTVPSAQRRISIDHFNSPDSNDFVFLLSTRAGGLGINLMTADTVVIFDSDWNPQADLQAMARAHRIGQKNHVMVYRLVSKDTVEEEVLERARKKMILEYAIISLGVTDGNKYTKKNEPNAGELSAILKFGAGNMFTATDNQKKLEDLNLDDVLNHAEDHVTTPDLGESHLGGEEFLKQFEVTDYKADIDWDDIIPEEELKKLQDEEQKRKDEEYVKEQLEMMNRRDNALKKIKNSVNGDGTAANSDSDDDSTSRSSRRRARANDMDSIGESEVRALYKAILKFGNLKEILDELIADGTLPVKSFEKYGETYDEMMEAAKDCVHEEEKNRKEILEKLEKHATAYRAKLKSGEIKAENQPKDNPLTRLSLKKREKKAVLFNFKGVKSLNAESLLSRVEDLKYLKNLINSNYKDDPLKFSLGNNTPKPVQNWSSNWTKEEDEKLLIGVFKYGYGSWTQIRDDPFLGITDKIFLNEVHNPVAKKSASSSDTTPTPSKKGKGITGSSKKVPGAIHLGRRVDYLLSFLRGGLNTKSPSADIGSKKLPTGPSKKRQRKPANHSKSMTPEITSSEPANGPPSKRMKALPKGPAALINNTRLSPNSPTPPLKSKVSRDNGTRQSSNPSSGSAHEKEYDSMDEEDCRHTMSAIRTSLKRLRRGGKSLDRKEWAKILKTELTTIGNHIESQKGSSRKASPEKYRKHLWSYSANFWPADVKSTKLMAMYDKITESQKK

On to `CN(Cc1ccccc1)C1(C(=O)O)Cc2ccccc2C1`, for which the Percent Effect in assay [1] was -3.87%; in assay [2] it was 2.67%; in [3], -2.42%; in assay [4], 1.78%; with Trypanosoma cruzi, -3.6%; in assay [5] it was 3.12%. In addition, the Percent Effect was 12.9% in [6]; 5.79% in the assay filed under Homo sapiens; 2.73% in assay [7]; 8.64% in [8]; -5.27% in assay [9].

Consider `CCS(=O)(=O)N(C)C(=O)c1cc(C)n(-c2cccc(OC)c2)c1C`, for which the Percent Effect was -6.4% in assay [1]; 20.2% in [2]; -7.29% in assay [3]; 7.26% in [4]; 3.68% with Trypanosoma cruzi; -5.32% in assay [5]. Moreover, the Percent Effect in [6] was 4.34%; in the assay filed under Homo sapiens it was 28.1%; in assay [7], 4.43%; in assay [8], 21.5%; in assay [9], -8.76%.

With `COc1ccc(CNC(=O)CNc2cc3c(cc2Cl)OCCCO3)cc1`, the Percent Effect is -3.73% in assay [1]; -2.7% in assay [2]; 2.47% in [3]; -4.48% in assay [4]; -2.25% in the assay with Trypanosoma cruzi; 0.744% in [5]. Further, the Percent Effect in assay [6] was 3.35%; in the assay filed under Homo sapiens it was 11.5%; in assay [7], 1.07%; in [8], 1.24%; in assay [9], -1.22%.

Turning to `CC(C)N1CC(C(=O)NCCc2csc(-c3ccncc3)n2)CC1=O` (stereo unspecified), the Percent Effect was -0.366% in [1]; 20.8% in [2]; 5.98% in assay [3]; -0.897% in assay [4]; 2.26% with Trypanosoma cruzi; -11% in assay [5]. The Percent Effect is 14.3% in assay [6]; 21% in the assay filed under Homo sapiens; 6.45% in assay [7]; 16.1% in [8]; -6.34% in [9].

As for `C1CC(c2noc(C3CC3)n2)CN(Cc2noc(C3CC3)n2)C1` (stereo unspecified), the Percent Effect in assay [1] was -3.36%; in assay [2], 0%; in [3], -13.1%; in assay [4], 11.5%; in the assay on Trypanosoma cruzi, -3.11%; in assay [5], -1.6%. For the same compound, the Percent Effect in assay [6] is 1.62%; in the assay listed under Homo sapiens, -3.78%; in [7] it was 0.493%; in assay [8], 1.24%; in assay [9] it was 1.88%.

On to `N#Cc1ccccc1CN1CCCCC1Cn1cncn1` (stereo unspecified), for which the Percent Effect is -0.27% in assay [1]; 13.5% in assay [2]; -13.3% in assay [3]; -8.54% in assay [4]; -5.38% in the assay with Trypanosoma cruzi; 0% in [5]. The Percent Effect is -0.54% in assay [6]; 15.9% in the assay filed under Homo sapiens; 9.36% in assay [7]; 13.6% in [8]; -5.63% in [9].

Take `O=C(c1cnc(C2CC2)s1)N1CCCCC1Cn1cccn1` (stereo unspecified): the Percent Effect was -2.96% in [1]; 1.27% in [2]; 4.54% in assay [3]; -0.611% in assay [4]; -1.13% in the assay with Trypanosoma cruzi; -3.23% in assay [5]. The Percent Effect in assay [6] is 12.9%; in the assay filed under Homo sapiens, -2.91%; in assay [7], 2.08%; in assay [8], 7.59%; in assay [9], -0.92%.

As for `CCn1cc(C(=O)NCc2csc(Br)c2)cn1`, the Percent Effect in assay [1] was -4.42%; in [2], 3.8%; in [3], 6.27%; in assay [4], 4.51%; in the assay on Trypanosoma cruzi, -2.97%; in [5], 3.23%. Moreover, the Percent Effect is 7.72% in assay [6]; 13.6% in the assay filed under Homo sapiens; -1.04% in [7]; 7.59% in [8]; -2.95% in assay [9].

On to `CCc1c(C)sc(NC(=O)CN2CCN(CC)CC2)c1C(=O)OC`, for which the Percent Effect in [1] is -1.97%; in assay [2] it was -12.5%; in assay [3], -2.07%; in assay [4] it was 3.39%; in the assay with Trypanosoma cruzi, 2.62%; in assay [5] it was 0%. Moreover, the Percent Effect in assay [6] was -2.46%; in the assay filed under Homo sapiens, -12.9%; in assay [7], 0%; in [8], -2.56%; in assay [9], 2.67%.

Consider `CC(C)(C)NC(=O)C1CSCN1S(=O)(=O)c1cccc(F)c1` (stereo unspecified), for which the Percent Effect is 1.74% in [1]; 8.22% in assay [2]; -2.49% in [3]; -2.56% in assay [4]; -8.81% with Trypanosoma cruzi; 0.909% in [5]. Also, the Percent Effect was 20.2% in [6]; 12.2% in the assay listed under Homo sapiens; 3.23% in assay [7]; 10% in assay [8]; -1.73% in [9].

With `CCCC(=O)N1CCC(O)(Cn2c(CC)nc3ccccc3c2=O)CC1`, the Percent Effect was -1.08% in assay [1]; 17.6% in [2]; 21.5% in assay [3]; -2.15% in assay [4]; 3.16% with Trypanosoma cruzi; -1.16% in assay [5]. Further, the Percent Effect is 9.2% in [6]; 17.3% in the assay listed under Homo sapiens; 4.3% in assay [7]; 3.9% in [8]; -6.13% in [9].
